Compound activity as filed in PubChem.
TDP1 cell noCPT: qHTS for Inhibitors of human tyrosyl-DNA phosphodiesterase 1 (TDP1): qHTS in cells in absence of CPT | DT40 Tdp1-/- hTDP1 cells, no CPT, ATP luminescence, 48 h | Potency, µM (doses to about 46.2 µM), most hits filed as inhibitors | actives 15% (n = 420,000) | AID 686978, 2013; also: nearly all actives have a fitted effect of over 55% in size
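Growth of hTDP1-complemented DT40 Tdp1-knockout cells is measured by ATP luminescence after at least 48 hr compound exposure at 37 °C, with DMSO substituting for the 20 nM CPT used in the parallel screen.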
HT1080NT lethal: kills 2HG-producing HT-1080-NT fibrosarcoma cells; HT-1080-NT fibrosarcoma viability, CellTiter-Glo ATP luminescence, 48 h; Potency, µM (doses to about 46.1 µM), most hits filed as cytotoxic; actives 1.6% (n = 360,000); AID 686970;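 also: NT is the 2HG producing partner of a matched IDH1 knockdown line; nearly all actives have a fitted effect of over 55% in size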
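Toxicity toward the 2HG-producing NT line was scored as %Activity, normalised to DMSO and no-cell wells, from CellTiter-Glo luminescence after 48 hours' treatment.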
HT1080 IDH1KD tx: HT-1080 IDH1 knockdown cell toxicity (counter line) | Potency, µM (highest dose often 46.1 µM), hits mostly cytotoxic | HT-1080 IDH1 knockdown viability, ATP luminescence, 48 h | actives 2% (n = 360,000)
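HT-1080-IDH1KD cells (IDH1 knocked down), 750/well in RPMI with 5% FBS, treated with compound 48 h at 37 degrees C. Viability by CellTiter-Glo luminescence, normalised to DMSO and no-cell wells; concentration-response curves classed.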
IL-1B inflam inh: inhibitors of inflammasome signaling (IL-1 beta secretion). THP-1 LPS/ATP IL-1B secretion, AlphaLISA, 16 h; stronger effect = lower value. activity change, % at 57.5 µM. actives 4.7% (n = 360,000). AID 743279; in the data active = activity change below about -50%; inconclusive = mostly about -30% to -49%
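Secreted IL-1B measured by AlphaLISA bead assay after 16 h compound exposure of THP-1 cells; compounds (final up to 57.5 uM) added 1 h before LPS (250 ng/mL) and ATP (1.25 mM) stimulation; lower signal means less secretion.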
DT40 TDP1 CPT: DT40-hTDP1 cell growth loss with CPT. chicken DT40 Tdp1-/-;hTDP1 cells + 20 nM CPT, ATP luminescence, 48 h. Potency, µM (highest dose often 46.2 µM), usual class: inhibitors. actives 12% (n = 420,000). AID 686979; also: nearly all actives have a fitted effect of over 55% in size
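Chicken DT40 Tdp1-/- cells stably complemented with human TDP1 were seeded at 400 cells/well in medium containing 20 nM camptothecin, exposed to pin-transferred compounds, and grown at 37 °C for at least 48 hr. Viability was read as ATP luminescence.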
Numbers stand for hits; 0 = inactive; ? = inconclusive; - = no result given; [ ] = dose if it differs, or a comment. Shown are actives, neighbours in structure and some others; about 19% of the full set was active somewhere. Unless noted, calls follow the shape of the dose curve; as a rule, active = well fitted curve in the direction sought with a large enough effect; inconclusive = small, poorly fitted or top-dose-only effect, or another doubt; inactive = no such curve, though single readings can be large; an effect the other way counts as inactive or inconclusive.

SMILES	TDP1 cell noCPT	HT1080NT lethal	HT1080 IDH1KD tx	IL-1B inflam inh	DT40 TDP1 CPT
CCOc1ccc(OCC)c(NC(=O)c2cc(-c3cccs3)nc3ccccc23)c1	0	-	-	-	0
O=C(CSc1nccn1-c1ccc(F)cc1)Nc1nc2ccccc2s1	0	-	-	-	0
COc1ccc(CNC(=O)c2cnc(N3CCCC3)nc2C)cc1	0	-	-	-	0
CC(C)Oc1ccc(S(=O)(=O)N2CCOCC2)cc1NC(=O)c1cc([N+](=O)[O-])ccc1N1CCOCC1	0	0	0	0	0
CCOc1ccc(Br)cc1S(=O)(=O)Nc1cccc(-c2ccc(OC)nn2)c1	0	-	-	-	0
CCc1cc(C(=O)Nc2cc(S(=O)(=O)N(C)C)ccc2C)sc1C	13µM	0	0	0	15µM
O=C(NCCCO)c1cc2c([nH]c3ccccc32)c(-c2ccccc2)n1	13µM	0	0	-88	15µM
O=C(NCCO)c1cn(C2CCN(Cc3c(F)cccc3Cl)CC2)nn1	0	-	-	-	0
CCOc1ccc(Nc2cc(C)c(C#N)c3nc4ccccc4n23)cc1	0	-	-	-	?
O=C(/C=C/c1ccccc1)NC(=S)Nc1ccc(CN2CCOCC2)cc1	18.4µM	?	?	-109.4	?
CCOC(=O)c1[nH]c2ccccc2c1NC(=O)c1cc(OC)c(OC)c(OC)c1	?	0	0	0	0
O=C(NCc1ccc(F)cc1)c1cc(S(=O)(=O)N2CCCCC2)ccc1N1CCOCC1	?	0	0	0	?
COc1ccc(N2c3ccccc3CN(Cc3ccccc3)[C@@H](C)[C@H]2Cc2c(C)cccc2C)cc1	16µM	0	0	0	18µM
Cc1nn(C)cc1/C=N/NC(=O)CSc1ccccn1	0	0	0	0	0
O=C(NCCN1C(=O)S/C(=C\c2ccc(Cl)c(Cl)c2)C1=O)c1ccc2c(c1)C(=O)N(Cc1ccncc1)C2=O	12µM	?	0	?	13µM
CCCC1Oc2ccccc2C(=O)N(CC(=O)c2ccc3c(c2)OCCO3)C1=O (stereo unspecified)	0	0	0	0	0
COCC1CCCN(Cc2ccc3c(c2)CN(C(=O)c2cn4ccc(C)cc4n2)CCO3)C1 (stereo unspecified)	0	-	-	-	0[9.04 µM]
CCOc1ccc(NC(=O)N(Cc2cn(CC)c3ccccc23)C2CCCCCC2)cc1	21µM	-	-	-	9.2µM
CCC1Oc2ccc(C)cc2N(CC(=O)NCCc2ccccc2)C1=O (stereo unspecified)	0	-	-	-	0
CCOc1ccc(NC(=S)Nc2ccc(OCC)cc2)cc1	0	0	0	-80	0
COc1ccc(OC)c(S(=O)(=O)Nc2cc(C)on2)c1	0	0	0	0	0
CSc1ccc(CNC(=O)c2cc3cc(S(=O)(=O)N4CCCCC4)ccc3n2C)cc1	?	-	-	-	0
CC(C)(C)OC(=O)N1CCCN(C(c2cc3ccccc3o2)c2nnnn2C(C)(C)C)CC1 (stereo unspecified)	?	?	?	0	?
COc1cccc(CNC(=O)COC(=O)c2cc(Br)c(Br)s2)c1	0	0	0	0	0
Cc1cc(C(=O)NNC(=S)Nc2ccccc2)nn1C	0	0	0	0	0
SMILES	TDP1 cell noCPT	HT1080NT lethal	HT1080 IDH1KD tx	IL-1B inflam inh	DT40 TDP1 CPT
Cc1cc(C)cc(-n2c(-c3ccccc3)c(C)n3c4c(=O)n(C)c(=O)n(C)c4nc23)c1	0	-	-	-	0
Cc1cc(Cl)c(OCCN2C(=O)NC(C)(C)C2=O)c(Br)c1	0	0	0	0	?
CCc1ccc(CNC(=O)C2CCN(c3nnc(-n4c(C)ccc4C)s3)CC2)cc1	8.2µM	-	-	-	?
CCOC(=O)/C=C/C(=O)Nc1ccc(Oc2ccccc2)cc1	?	7.3µM	16µM	-73	?
CCOc1cc(/C=C2\C(=O)ON=C2c2ccccc2)ccc1OC	18µM	0	0	-94	23µM
COCCC(=O)N1CCC(Oc2ccc(C(=O)N3CCC[C@H]3CO)cc2)CC1	0	0	0	0	0
C[n+]1ccc(/C=C/c2ccc3c(c2)OCO3)c2ccccc21	0	-	-	-	0
CCOC(=O)CSC1=C(C#N)C(c2ccc(C)s2)CC(=O)N1 (stereo unspecified)	3.3µM	0.71µM	1.8µM	0	5.2µM
Cc1cc2c(cc1C)CSC(c1ccccc1OC(=O)C(C)C)SC2	11µM	0	0	0	?
Cc1cc(Cl)c(OCCn2ccnc2)c(Br)c1	?	0	0	0	12µM
O=C(c1cc2ccccc2cc1O)N1CCN(c2ccc([N+](=O)[O-])cc2)CC1	15µM	0	0	0	29µM
CCc1c(C)nc2ncnn2c1NCCc1ccc(OC)cc1	3.5µM	6.3µM	3.5µM	0	2.8µM
CCc1ccc(S(=O)(=O)Nc2cccc(-c3ccc4nnc(C)n4n3)c2)s1	16µM	0	0	0	23µM
COc1ccccc1NC(=O)N1CCC(c2nc3cc(C)c(C)cc3[nH]2)CC1	1.8µM	5.8µM	5.8µM	0	3.7µM
O=C(Nc1cccc(/C=C/c2ccccn2)c1)c1ccc(-n2cncn2)c([N+](=O)[O-])c1	6.5µM	0	0	-76	16µM
CN(C)c1ccc(C2NCC(CCl)O2)cc1 (stereo unspecified)	0	0	0	0	0
COCCn1c(=NC(=O)CSC(C)=O)sc2cc(F)ccc21	23.1µM	0	0[9.24 µM]	0	20.6µM
COc1ccc(C(CC(=O)c2ccc(C)cc2)C(C#N)C#N)cc1OC (stereo unspecified)	5.2µM	21µM	23µM	-100	4.1µM
CCC(CC)NC(=O)CON=C1c2ccccc2-c2ccccc21	16µM	0	0	0	21µM
CC(C)(C)c1ccc(C(=O)N2CCOC23CCCCC3)cc1	13µM	0	0	0	14.6µM
Cc1cc(=O)[nH]c(N/N=C/c2ccc(-c3ccc(F)cc3)o2)n1	13µM	?	8.2µM	0	9.2µM
COc1cc2c(cc1OC)C(C)N(CCc1ccc(Cl)cc1)CC2 (stereo unspecified)	?	12µM	?	-59	?
O=C1C=C(c2cccc(CO)c2)C[C@@H](c2ccc(F)cc2)C1	0	0	0	0	0
CN(C)C=Nc1ncc2c3ccccc3n(CCN(C)C)c2c1C#N	23.1µM	0	0	-76.6	20.6µM
Cc1ccc(NC(=O)CN(C)C(=O)COC(=O)[C@@H](NC(=O)c2ccccc2F)C(C)C)cc1	0	0	0	0	0
